The assay in a line: Compound cytotoxicity measured by an ATP content assay as a counter-screen for lead compounds in human iPSC derived neural progenitor cells (hNPCs). Particulars: human iPSC-derived NPC viability, ATP luminescence; series mostly up to 46.1 µM. In a few lines:
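hNPCs (human iPSC-derived) seeded 16–20 h, then exposed to compound for 6, 24 or 72 h at 37 C. ATP-content luminescence read after 10 min at room temperature; cytotoxicity expressed as percent inhibition of viability.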

Results filed as inconclusive are left out. Calls of active or inactive are those of the source. The call rests on the fitted dose curve; in most records, active means well fitted cell-killing curve with a large enough effect; inconclusive means small, poorly fitted or top-dose-only effect; inactive means flat fitted curve, though single readings scatter.

Turning to `NC(N)=NN=C(/C=C/c1ccc([N+](=O)[O-])o1)/C=C/c1ccc([N+](=O)[O-])o1`, the Potency is 1950 nM (active).
Turning to `CN1CCN(c2cc3c(nn2)Oc2ccccc2N3C)CC1`, the Potency entry was “inactive”.
With `O=c1[nH]nc(Sc2ncc([N+](=O)[O-])s2)n1-c1ccc2c(c1)OCCO2`, the Potency was 1730 nM (active).

These data come from PubChem BioAssay AID1224860 (National Center for Advancing Translational Sciences (NCATS), 2016).
